This note sets out measurements from PubChem BioAssay (NCATS).

The target in assay [1] is Lysosomal acid glucosylceramidase (Homo sapiens) (UniProt P04062). The experiment in a line: Glucocerebrosidase-p2 (AID 348; in the data active = potency below about 10 µM; also: potency is read from the fitted curve at half-maximal effect). Particulars: purified GBA, blue fluorogenic substrate, 40 min. In short, it runs like this: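 Normal human glucocerebrosidase (0.2 nM) with blue fluorogenic substrate (80 uM final) in citrate/phosphate pH 5.9 with 10mM sodium taurocholate, 0.01% tween-20; 40 min RT, NaOH/glycine stop; fluorescence Ex 365/Em 440; AC50 from a titration from 0.6 nM upwards.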
Lysosomal acid glucosylceramidase (Homo sapiens), sequence (P04062 whole entry, looked up): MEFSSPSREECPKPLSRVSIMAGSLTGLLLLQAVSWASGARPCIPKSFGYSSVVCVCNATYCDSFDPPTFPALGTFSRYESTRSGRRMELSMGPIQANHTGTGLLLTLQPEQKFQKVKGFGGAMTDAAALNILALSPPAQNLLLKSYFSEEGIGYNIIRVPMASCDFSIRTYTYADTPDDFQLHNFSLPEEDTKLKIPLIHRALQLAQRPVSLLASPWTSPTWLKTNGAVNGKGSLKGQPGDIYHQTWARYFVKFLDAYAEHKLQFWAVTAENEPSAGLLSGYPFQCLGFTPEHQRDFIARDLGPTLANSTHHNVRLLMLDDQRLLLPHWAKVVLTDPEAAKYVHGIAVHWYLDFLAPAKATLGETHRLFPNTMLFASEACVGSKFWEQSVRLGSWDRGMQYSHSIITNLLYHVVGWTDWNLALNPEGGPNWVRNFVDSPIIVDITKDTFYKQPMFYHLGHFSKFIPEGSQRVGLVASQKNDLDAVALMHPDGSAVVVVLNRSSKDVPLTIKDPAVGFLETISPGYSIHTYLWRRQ

A short description of assay [2]: AP1 Signaling Pathway (AID 357; active = well fitted curve in either direction with a large enough effect, not every such curve was filed as active;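 also: ME-180 reporter cells stimulated with EGF at its EC50 level; % is scaled to controls: 0 for no effect and ±100 for the full control effect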). Conditions: ME-180 AP-1-bla reporter, EGF-induced, beta-lactamase ratio, 5 h; at 7.69 µM (top of the series) unless noted. The method, boiled down: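 First, ME-180 AP-1-bla cells were cultured overnight at 37 °C in low-serum Opti-MEM. Next, titrated compounds with EC50 EGF were incubated 5 hours. Finally, CCF4 was added for 2.5 hours and the 460/530 nm ratio recorded.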

For assay [3], the target named is Cytochrome P450 1A2 (Homo sapiens) (UniProt P05177). The assay is described as follows: p450-cyp1a2 (AID 410; calls by dose curve; also: potency is read from the fitted curve at half-maximal effect). Conditions: recombinant CYP1A2, luciferin-ME demethylation, luminescence; series mostly up to 57 µM. In short, it runs like this: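 Luminescent demethylation readout: Luciferin-ME (100uM, equal to Km) turned over by 20nM CYP1A2 for 60 min at room temperature after NADPH regeneration addition, following 10 min compound preincubation. Normalization used 57 uM furafylline as full inhibition.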
Cytochrome P450 1A2 (Homo sapiens), sequence (P05177 whole entry, looked up): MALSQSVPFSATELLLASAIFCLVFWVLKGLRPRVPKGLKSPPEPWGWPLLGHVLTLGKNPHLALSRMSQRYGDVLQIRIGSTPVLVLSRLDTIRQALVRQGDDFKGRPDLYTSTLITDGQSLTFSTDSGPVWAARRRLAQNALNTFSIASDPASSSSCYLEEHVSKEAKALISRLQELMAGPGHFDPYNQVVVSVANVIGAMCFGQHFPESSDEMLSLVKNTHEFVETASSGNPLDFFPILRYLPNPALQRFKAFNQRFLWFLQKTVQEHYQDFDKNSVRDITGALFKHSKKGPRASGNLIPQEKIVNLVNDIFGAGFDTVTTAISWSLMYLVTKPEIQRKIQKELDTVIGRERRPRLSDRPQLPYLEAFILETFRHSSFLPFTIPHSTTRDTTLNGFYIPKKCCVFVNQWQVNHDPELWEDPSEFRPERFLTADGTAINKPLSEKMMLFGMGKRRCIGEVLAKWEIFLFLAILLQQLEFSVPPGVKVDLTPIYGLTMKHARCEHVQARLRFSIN

Assay [4] can be described thus: NFAT Signaling Pathway (AID 444; active = well fitted curve in either direction with a large enough effect, not every such curve was filed as active;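 also: carbachol stimulus at about its EC50 of 1 µM final; % is scaled to controls: 0 for no effect and ±100 for the full control effect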). Conditions: Jurkat NFAT-bla M1, carbachol, beta-lactamase ratio, 5 h; at 7.69 µM (top of the series) unless noted. The method, boiled down:
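Read-out: CCF4 FRET ratio (460 nm/530 nm) after 1 h RT dye loading, used for %activity and AC50 from titration series. Cells: Jurkat NFAT-β-lactamase/M1 line, treated with compound plus 1 uM carbachol for 5 h, 37 °C.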

Assay [5] can be described thus: Stat Signaling Pathway (AID 446; active = well fitted curve in either direction with a large enough effect, not every such curve was filed as active;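 also: ME-180 cervical cancer cells given 40 pM IL-6 alongside compound; SIE-controlled beta-lactamase reporter measured as 460/530 nm FRET emission ratio; % is scaled to controls: 0 for no effect and ±100 for the full control effect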). Particulars: ME-180 SIE beta-lactamase reporter, IL-6 stimulated, 5 h; at 7.69 µM (top of the series) unless noted. The method, boiled down:
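Overnight-plated ME-180 cells bearing a STAT Inducible Element beta-lactamase reporter; 5 h co-exposure to compound and 40 pM IL-6; values normalized to 300 pM IL-6 and 125 nM JAK inhibitor controls.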

Assay [6] has as its target Glucocorticoid receptor (Homo sapiens) (UniProt P04150). The assay is described as follows: GR-GFP Redistribution (AID 450;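 active = compounds whose dose series gives a full or clear partial fitted curve of increased nuclear translocation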; also: potency is read from the fitted curve at half-maximal effect). Particulars: U2OS GR-GFP nuclear translocation, laser cytometry, 2 h.
In assay [7] the target is Mitogen-activated protein kinase 10 (Mus musculus) (UniProt Q61831). The experiment in a line: JNK3 AlphaScreen Assay (AID 530; active = well fitted curve in either direction with a large enough effect, not every such curve was filed as active;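 also: kinase came from lysate of stimulated human HepG2 cells; signal reports phosphorylation of biotinylated GST-cJun 1-79 at Ser73 with 10 µM ATP; % is scaled to controls: 0 for no effect and ±100 for the full control effect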). Particulars: JNK3 lysate, c-Jun phosphorylation; series mostly up to 57.1 µM. The method, boiled down: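 qHTS titrations with 15 min compound pre-incubation before adding ATP (10 uM final). Read-out: AlphaScreen of Ser73-phosphorylated biotin-GST-cJun using HepG2 lysate JNK3 activated by IL-1β and TNFα.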
In general terms: Alpha assays give light when donor and acceptor beads are brought close together.

Assay [8] deals with Cytochrome P450 2C9 (Homo sapiens) (UniProt P11712). The assay is described as follows: qHTS Assay for Inhibitors and Substrates of Cytochrome P450 2C9 (AID 883). Also: % is scaled to controls: 0 for no effect and ±100 for the full control effect; nearly all actives have a fitted effect of over 60% in size. Particulars: recombinant CYP2C9, luciferin-H luminescence, 60 min; series mostly up to 57.1 µM. The method, boiled down: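 Turnover of Luciferin-H (100uM, KM) by 10nM human CYP2C9 was measured over 60 min at 37C with NADPH regeneration; inhibitors and some substrates reduce luminescence. Data normalized to sulphaphenazole 57uM.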
Cytochrome P450 2C9 (Homo sapiens), sequence (P11712 whole entry, looked up): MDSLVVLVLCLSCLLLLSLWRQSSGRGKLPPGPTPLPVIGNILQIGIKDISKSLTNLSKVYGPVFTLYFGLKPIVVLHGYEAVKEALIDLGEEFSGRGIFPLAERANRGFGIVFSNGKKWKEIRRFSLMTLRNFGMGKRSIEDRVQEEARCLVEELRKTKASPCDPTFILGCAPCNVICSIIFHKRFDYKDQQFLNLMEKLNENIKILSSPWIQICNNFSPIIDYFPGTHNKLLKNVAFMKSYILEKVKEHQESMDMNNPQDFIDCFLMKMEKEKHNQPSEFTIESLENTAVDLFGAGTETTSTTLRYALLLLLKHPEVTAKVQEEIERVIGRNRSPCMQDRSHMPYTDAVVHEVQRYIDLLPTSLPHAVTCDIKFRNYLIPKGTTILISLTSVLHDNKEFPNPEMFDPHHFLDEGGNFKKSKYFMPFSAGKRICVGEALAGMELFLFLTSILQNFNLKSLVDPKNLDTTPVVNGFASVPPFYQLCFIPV
In general terms: In qHTS, concentration-response curves come from the screen itself.

Assay [9] deals with Cytochrome P450 3A4 (Homo sapiens) (UniProt P08684). The assay is described as follows: qHTS Assay for Activators of Cytochrome P450 3A4 (AID 885). Also: nearly all actives have a fitted effect of over 65% in size. Also: potency is read from the fitted curve at half-maximal effect. Conditions: recombinant CYP3A4, Luciferin-PPXE luminescence, 60 min; series mostly up to 57.1 µM. The method, boiled down:
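Using 20nM recombinant human CYP3A4 in potassium phosphate (200mM), substrate Luciferin-PPXE at 25uM, luminescent luciferin detection followed a 60-min RT NADPH reaction; data scaled to 57 uM ketoconazole.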

Assay [10] addresses Dual specificity protein kinase CLK4 (Homo sapiens) (UniProt Q9HAZ1). The assay is described as follows: qHTS Assay for Inhibitors of CDC-like Kinase 4 (Kinase-Glo Assay) (AID 1770). Also: % is scaled to controls: 0 for no effect and ±100 for the full control effect; nearly all actives have a fitted effect of over 65% in size. Conditions: recombinant Clk4, Kinase-Glo ATP depletion luminescence; series mostly up to 66.7 µM. In short, it runs like this: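 Substrate mix (RS peptide 100 uM, ATP 1 uM) dispensed, compound pinned in, then Clk4 added to 25 nM final. Incubated 4.5 h at RT; Kinase-Glo reagent added, luminescence read after 5 min.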

The target is the same in assay [11]. The assay is described as follows: qHTS Assay for Inhibitors of CDC-like Kinase 4 (ADP-Glo Assay) (AID 1771). Also: % is scaled to controls: 0 for no effect and ±100 for the full control effect; nearly all actives have a fitted effect of over 70% in size. Conditions: recombinant CLK4, ADP-Glo luminescence; series mostly up to 80 µM. In short, it runs like this:
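ADP production was read by ADP-Glo luminescence after residual ATP depletion, following 1 h room-temperature reaction of 25 nM Clk4, 1 uM ATP and 100 uM RS peptide with MgCl2, EGTA, DTT and Triton X-100.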

Assay [12] shares this target. The assay is described as follows: qHTS Assay for Inhibitors of CDC-like Kinase 4 (ADP-FP Assay) (AID 1795).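 Also: recombinant human CLK4 phosphorylating RS repeat peptide at 1 µM ATP; % is scaled to controls: 0 for no effect and ±100 for the full control effect; nearly all actives have a fitted effect of over 60% in size.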 Conditions: Transcreener ADP fluorescence polarization; series mostly up to 50 µM. In short, it runs like this: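 Clk4 6.25 nM; RS peptide 100 uM; ATP 1 uM; 25 mM Tris pH 7.5, 10 mM MgCl2; 1 h reaction. ADP detected via antibody/orange tracer FP displacement; TG003 positive control.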

For assay [13], the target named is Ubiquitin carboxyl-terminal hydrolase 1 (Homo sapiens) (UniProt O94782). The experiment in a line: Inhibitors of USP1/UAF1: Pilot qHTS (AID 504865). Also: nearly all actives have a fitted effect of over 35% in size. Also: potency is read from the fitted curve at half-maximal effect. Conditions: purified USP1/UAF1, Ub-rhodamine cleavage fluorescence; series mostly up to 54.9 µM. In short, it runs like this: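 In 50mM HEPES pH 7.8 containing 0.5mM EDTA, 1mM TCEP, 0.1 mg/ml BSA and 0.01% Tween-20, 1nM USP1/UAF1 is exposed to compound for 15 min, then Ub-Rho (150nM final) is added and fluorescence is read over time.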
Ubiquitin carboxyl-terminal hydrolase 1 (Homo sapiens), sequence (O94782 whole entry, looked up): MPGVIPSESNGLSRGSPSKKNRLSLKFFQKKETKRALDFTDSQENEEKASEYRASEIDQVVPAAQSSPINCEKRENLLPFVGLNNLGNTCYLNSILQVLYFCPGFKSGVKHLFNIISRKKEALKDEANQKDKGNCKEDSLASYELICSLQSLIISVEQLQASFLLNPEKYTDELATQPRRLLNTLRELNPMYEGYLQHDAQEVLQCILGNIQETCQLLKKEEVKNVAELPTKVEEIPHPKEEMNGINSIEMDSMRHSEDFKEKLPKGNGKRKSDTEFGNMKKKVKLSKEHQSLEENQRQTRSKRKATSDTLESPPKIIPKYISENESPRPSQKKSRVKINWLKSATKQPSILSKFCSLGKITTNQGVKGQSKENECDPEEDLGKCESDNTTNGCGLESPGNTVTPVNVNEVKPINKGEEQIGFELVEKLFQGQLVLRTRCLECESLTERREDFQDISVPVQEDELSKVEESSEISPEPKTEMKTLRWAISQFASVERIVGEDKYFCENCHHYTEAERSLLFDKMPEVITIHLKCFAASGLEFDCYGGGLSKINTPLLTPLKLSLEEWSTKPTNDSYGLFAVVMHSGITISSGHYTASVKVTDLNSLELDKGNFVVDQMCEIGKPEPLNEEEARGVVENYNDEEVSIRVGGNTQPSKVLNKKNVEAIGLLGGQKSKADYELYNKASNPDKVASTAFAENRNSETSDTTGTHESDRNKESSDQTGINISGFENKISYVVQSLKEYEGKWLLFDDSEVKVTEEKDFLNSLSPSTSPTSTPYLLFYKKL

A short description of assay [14]: Primary qHTS for small molecule stabilizers of the endoplasmic reticulum resident proteome: Secreted ER Calcium Modulated Protein (SERCaMP) assay (AID 1508630). Also: % is scaled to controls: 0 for no effect and ±100 for the full control effect. Particulars: SH-SY5Y GLuc-SERCaMP (Gaussia luciferase released on ER calcium loss) secretion, thapsigargin, luminescence; series mostly up to 38.4 µM. The method, boiled down: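 The SH-SY5Y reporter protocol was run at 3 concentrations up to 38.3 uM (primary) or 11 concentrations (follow-up): 16 h compound, 100 nM thapsigargin for 4 h, then extracellular luciferase luminescence.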

Assay [15] has as its target Glucocorticoid receptor (Homo sapiens) (UniProt P04150). The assay is described as follows: GR-EFC Redistribution (AID 451; calls by dose curve; also: potency is read from the fitted curve at half-maximal effect). Particulars: CHO-K1 GR-EFC translocation, beta-gal luminescence, 2 h. In short, it runs like this: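 Translocation of GR-ED fusion to nuclear EA restores b-gal, read by luminescence after 1 h room-temperature detection. Engineered CHO-K1 biosensor cells, 1,000/well, exposed 2 h at 37 C to titrations up to 46 uM final.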

Assay [16] addresses 3',5'-cyclic-AMP phosphodiesterase 4B (Homo sapiens) (UniProt Q07343). The experiment in a line: qHTS Assay for Inhibitors of PDE-IV (AID 607; active = well fitted activation curve with a large enough effect in the main read-out, with a control signal flat, not every such curve was filed as active; also: % of control where 0% means no effect). Particulars: HEK293 ACTOne CNG channel cells, membrane potential fluorescence; series mostly up to 22.9 µM. The method, boiled down: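 Live HEK293 cells with a modified cyclic nucleotide-gated (CNG) channel report intracellular cAMP via membrane-potential dye fluorescence (ex 535/em 590 nm). Endogenous PDE-IV was targeted. Compounds were tested at up to 22.9 uM final; RO 20-1724 100 uM served as control.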

The target of assay [17] is Cytochrome P450 3A4 (Homo sapiens) (UniProt P08684). The assay is described as follows: qHTS Assay for Inhibitors and Substrates of Cytochrome P450 3A4 (AID 884). Also: nearly all actives have a fitted effect of over 50% in size. Also: potency is read from the fitted curve at half-maximal effect. Particulars: recombinant CYP3A4, Luciferin-PPXE luminescence; series mostly up to 57.1 µM. In short, it runs like this:
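Luminescent readout of luciferin produced by CYP3A4 (20 nM) dealkylation of Luciferin-PPXE, 25 uM (its KM). NADPH-driven reaction ran 60 min at RT after 10 min compound preincubation; data scaled to 57 uM ketoconazole as 100% inhibition.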

Assay [18] is described as follows: qHTS Assay for Identification of Small Molecule Agonists for Hypoxia Response Element Signaling Pathway (AID 914; active = well fitted activation curve with a large enough effect in the signal ratio, with a control signal flat, not every such curve was filed as active; the % refers to the signal ratio; also: % of control where 0% means no effect). Conditions: ME-180 (cervical carcinoma) HRE-bla reporter, beta-lactamase ratio, CoCl2, 17 h; activation: stronger effect = higher value. In short, it runs like this: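 A beta-lactamase reporter under hypoxia response element control in ME-180 cells served as the system. Compound titrations plus EC50 CoCl2 ran 17 h at 37 degrees Celsius; AC50 values were fitted from %Activity.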

Molecules are shown by their SMILES. Values without a mark were called inactive. Records with an inconclusive call do not appear. Calls of active or inactive are those of the source. Unless noted, calls follow the shape of the dose curve; as a rule, active = well fitted curve in the direction sought with a large enough effect; inconclusive = small, poorly fitted or top-dose-only effect, or another doubt; inactive = no such curve, though single readings can be large; an effect the other way counts as inactive or inconclusive.

Cytochrome P450 3A4 (Homo sapiens), sequence (P08684 whole entry, looked up): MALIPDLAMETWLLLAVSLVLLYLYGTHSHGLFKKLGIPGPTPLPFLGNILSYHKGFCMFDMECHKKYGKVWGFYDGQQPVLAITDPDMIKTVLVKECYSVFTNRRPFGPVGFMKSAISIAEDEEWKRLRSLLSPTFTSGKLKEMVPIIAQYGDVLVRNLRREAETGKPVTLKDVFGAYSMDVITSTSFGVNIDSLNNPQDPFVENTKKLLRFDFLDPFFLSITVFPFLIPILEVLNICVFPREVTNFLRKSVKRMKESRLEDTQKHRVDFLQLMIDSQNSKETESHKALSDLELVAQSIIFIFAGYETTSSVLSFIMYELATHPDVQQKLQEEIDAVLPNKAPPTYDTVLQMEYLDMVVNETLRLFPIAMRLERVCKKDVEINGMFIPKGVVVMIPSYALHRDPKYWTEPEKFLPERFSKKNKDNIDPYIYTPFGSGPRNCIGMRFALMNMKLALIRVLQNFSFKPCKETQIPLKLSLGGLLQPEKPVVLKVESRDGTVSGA
Dual specificity protein kinase CLK4 (Homo sapiens), sequence (Q9HAZ1 whole entry, looked up): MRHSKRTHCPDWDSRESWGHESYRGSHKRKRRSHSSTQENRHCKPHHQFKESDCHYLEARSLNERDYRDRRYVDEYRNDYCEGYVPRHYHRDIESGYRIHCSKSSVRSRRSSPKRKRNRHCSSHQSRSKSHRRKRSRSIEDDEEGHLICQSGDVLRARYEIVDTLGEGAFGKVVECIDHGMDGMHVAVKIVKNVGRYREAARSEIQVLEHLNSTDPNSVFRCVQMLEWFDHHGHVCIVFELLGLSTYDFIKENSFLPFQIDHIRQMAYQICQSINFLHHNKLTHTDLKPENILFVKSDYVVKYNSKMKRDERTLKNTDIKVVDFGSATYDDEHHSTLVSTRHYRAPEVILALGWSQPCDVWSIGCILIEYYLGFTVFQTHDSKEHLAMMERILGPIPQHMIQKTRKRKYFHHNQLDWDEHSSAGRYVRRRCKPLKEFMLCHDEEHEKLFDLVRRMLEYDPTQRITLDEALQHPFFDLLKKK
3',5'-cyclic-AMP phosphodiesterase 4B (Homo sapiens), sequence (Q07343 whole entry, looked up): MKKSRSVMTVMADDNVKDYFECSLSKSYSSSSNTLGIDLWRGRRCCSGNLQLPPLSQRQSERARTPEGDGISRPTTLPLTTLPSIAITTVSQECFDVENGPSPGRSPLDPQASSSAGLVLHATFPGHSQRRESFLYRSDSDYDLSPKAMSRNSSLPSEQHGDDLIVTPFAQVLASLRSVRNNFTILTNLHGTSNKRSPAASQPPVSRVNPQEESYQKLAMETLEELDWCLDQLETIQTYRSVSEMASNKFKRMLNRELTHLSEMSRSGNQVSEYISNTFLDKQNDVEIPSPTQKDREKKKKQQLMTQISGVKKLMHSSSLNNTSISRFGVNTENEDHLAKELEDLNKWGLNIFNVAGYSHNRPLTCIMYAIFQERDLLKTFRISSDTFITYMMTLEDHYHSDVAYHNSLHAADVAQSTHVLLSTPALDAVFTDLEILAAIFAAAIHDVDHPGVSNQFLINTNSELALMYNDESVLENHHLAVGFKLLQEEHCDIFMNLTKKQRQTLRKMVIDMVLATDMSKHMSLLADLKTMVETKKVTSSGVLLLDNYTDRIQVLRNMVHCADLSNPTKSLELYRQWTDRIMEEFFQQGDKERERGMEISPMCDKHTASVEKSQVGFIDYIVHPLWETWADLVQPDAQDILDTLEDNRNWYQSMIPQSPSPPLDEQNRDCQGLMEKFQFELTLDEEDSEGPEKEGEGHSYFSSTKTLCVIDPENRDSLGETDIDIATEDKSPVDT
Glucocorticoid receptor (Homo sapiens), sequence (P04150 whole entry, looked up, the tested form may be a part): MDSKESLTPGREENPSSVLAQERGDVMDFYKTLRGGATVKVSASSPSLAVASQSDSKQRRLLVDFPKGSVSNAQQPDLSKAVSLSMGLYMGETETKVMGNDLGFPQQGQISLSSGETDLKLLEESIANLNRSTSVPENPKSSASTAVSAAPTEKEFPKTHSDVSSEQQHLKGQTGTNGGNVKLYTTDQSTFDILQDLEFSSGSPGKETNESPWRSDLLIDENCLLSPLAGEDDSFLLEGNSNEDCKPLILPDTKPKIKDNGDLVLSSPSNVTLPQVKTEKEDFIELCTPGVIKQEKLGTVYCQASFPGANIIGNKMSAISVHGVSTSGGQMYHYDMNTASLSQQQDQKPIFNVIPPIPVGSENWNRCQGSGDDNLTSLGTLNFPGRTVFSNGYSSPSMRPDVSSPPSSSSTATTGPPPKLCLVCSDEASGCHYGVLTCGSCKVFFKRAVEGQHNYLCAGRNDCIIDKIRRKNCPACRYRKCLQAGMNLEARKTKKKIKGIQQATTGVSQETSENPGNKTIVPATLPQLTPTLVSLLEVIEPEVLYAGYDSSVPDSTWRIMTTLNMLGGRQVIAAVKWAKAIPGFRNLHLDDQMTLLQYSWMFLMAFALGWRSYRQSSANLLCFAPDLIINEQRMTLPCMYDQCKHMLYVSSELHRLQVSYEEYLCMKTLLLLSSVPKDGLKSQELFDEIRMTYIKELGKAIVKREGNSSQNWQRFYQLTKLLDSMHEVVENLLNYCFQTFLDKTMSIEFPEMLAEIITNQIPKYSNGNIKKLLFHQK

Take `COc1ncc2nc(-c3cn(C)c4ccccc34)c(=O)n(-c3ccccc3)c2n1`: the figures for the Potency in [1], in assay [3] and in [6] were over 11.4 µM, 5.01 µM (active) and over 9.22 µM, respectively. The activity change, negative = inhibition in assay [2] was -0.341%; in [4], -18.5%. The activity, negative = inhibition in [5] is 6.13%. Besides, the Potency entry in assay [7], in assay [8], in [9], in assay [10], in assay [11] and in assay [12] was “inactive” in each case. Besides, in assay [13], the Potency entry was “inactive”. The outcome in [14] was inactive.

`O=c1c(-c2ccc(Cl)cc2)nc2cnc(N3CCOCC3)nc2n1CCc1ccccc1`: the Potency is over 11.4 µM in assay [1]; 2 µM (active) in assay [3]; over 9.22 µM in assay [6]; over 46 µM in assay [15]; 15.8 µM (active) in assay [9]. For the same compound, the activity change, negative = inhibition in assay [2] is 87.9% [activator] (active); in assay [4], 112% [activator] (active). The Potency result in assay [7], in [16], in assay [17], in assay [10], in assay [11] and in assay [12] was “inactive” each time. Also, the Potency result in assay [13] is “inactive”. Moreover, the outcome in assay [14] was inactive.

Turning to `CCNc1ncc2nc(-c3cccs3)c(=O)n(Cc3ccc(F)cc3)c2n1`, the Potency is over 11.4 µM in [1]; 10 µM (active) in assay [3]; over 9.22 µM in [6]; over 46 µM in [15]; 20 µM (active) in [13]. For the same compound, the activity change, negative = inhibition in assay [2] is 24.9%; in [4] it was -12.4%. Further, the Potency result in [16], in assay [9], in [10], in assay [11] and in [12] was “inactive” throughout. The result in [14] was inactive.

Consider `COc1ccccc1-c1cncnc1N(C)Cc1ccco1`, for which the Potency in assay [1] is over 11.4 µM; in assay [3], 15.8 µM (active); in assay [6] it was over 46 µM; in assay [15] it was over 46 µM; in assay [17], 1.26 µM (active). Besides, the activity change, negative = inhibition in [2] is -9.6%. The activity, negative = inhibition in [5] was 17%. The Potency result in [7], in [16], in [9], in assay [10], in [11] and in assay [12] was “inactive” each time. Further, the Potency result in assay [13] was “inactive”. In assay [18], the activation was -12.2%. In assay [14], the outcome was inactive.

As for `Cc1cnc(CNc2nc(-c3ccccc3C(F)(F)F)nc3ccccc23)cn1`, the Potency was over 11.4 µM in assay [1], 12.6 µM (active) in assay [3], over 46 µM in [6] and over 46 µM in [15]. Further, the activity change, negative = inhibition in assay [2] was -16.3%; in assay [4] it was 12.8%. Besides, the activity, negative = inhibition in assay [5] is -2.08%. Besides, the Potency entry in [7], in assay [16], in [9], in assay [10], in assay [11] and in assay [12] was “inactive” throughout. Also, the result in assay [14] was inactive.

On to `COc1ccc(-c2nc3cnc(OC)nc3n(CCC#N)c2=O)cc1`, for which the Potency in assay [1] was over 11.4 µM; in [3] it was 6.31 µM (active); in [6], over 9.22 µM; in [15], over 46 µM. The activity change, negative = inhibition in assay [2] was -7.37%; in assay [4] it was -4.16%. In addition, the Potency entry in assay [7], in assay [16], in assay [10], in assay [11], in assay [12] and in assay [13] was “inactive” throughout. For the same compound, the result in assay [14] was inactive.
